FUS yeast rescue = FUS proteinopathy suppression in yeast | Potency, µM (series often up to 76.6 µM), actives largely listed as activators | 390,000 tested, 0.24% active | AID 1347120 | S. cerevisiae FUS-expressing, growth rescue, OD600, 24 h; note: nearly all actives have a fitted effect of over 55% in size
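Absorbance at 600 nm, taken 24hr after compound addition, measured rescue of FUS-yeast growth at 30C. Induction used 2% galactose with seeding at OD 0.005. Controls: CP55940 from 92uM final, DMSO only.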
Abeta rescue = restores growth of yeast expressing A-beta42 peptide. 410,000 tested, 0.063% active. Potency, µM (doses to about 46.1 µM), usual class: activators. AID 1347071. yeast expressing A-beta42, growth rescue, OD600, 48 h; response scale: 0% DMSO, 100% iron-clioquinol control; note: nearly all actives have a fitted effect of over 55% in size
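Growth rescue measured by 600 nm absorbance after 48 h yeast culture at 30 C with compound. Values normalized between DMSO and an equimolar ferric chloride plus clioquinol control.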
TDP43 rescue = TDP-43 toxicity inhibition in yeast; TDP-43 expressing yeast growth rescue, BacTiter-Glo, 24 h; Potency, µM (doses to about 46.1 µM), most hits filed as activators; 410,000 tested, 1.8% active; note: nearly all actives have a fitted effect of over 50% in size
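Growth rescue of TDP-43-toxic yeast measured as ATP luminescence (BacTiter-Glo). Cells grown to mid-log in raffinose, induced in galactose at OD600=0.02, exposed to compound 24 hr at 30 deg C.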
aSyn rescue = rescues yeast growth from alpha-synuclein toxicity | Potency, µM (titrated, usually from 46.1 µM), actives largely listed as activators | AID 652106 | Yeast expressing alpha-synuclein, growth rescue, BacTiter-Glo, 24 h | 370,000 tested, 0.14% active; note: nearly all actives have a fitted effect of over 65% in size
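Readout is rescue of growth in alpha-synuclein-expressing yeast, so inhibitors of toxicity appear as activators. Growth after 24 hr at 30 deg C in galactose medium is quantified by luminescence.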
A number is an active result; - = inactive; ? = inconclusive; . = no result given; [ ] = dose if it differs, or a comment. Rows were chosen to be rich in hits. Some 2.1% of all compounds tested hit in one or more screens of this group. Calls come from the whole dose curve; as a rule, active = well fitted curve in the direction sought with a large enough effect; inconclusive = small, poorly fitted or top-dose-only effect, or another doubt; inactive = no such curve, though single readings can be large; an effect the other way counts as inactive or inconclusive.

SMILES	FUS yeast rescue	Abeta rescue	TDP43 rescue	aSyn rescue
CCOC(=O)[C@]12CCCCC/C=C\1N(Cc1ccc(OC)cc1)C(=O)[C@H]2CC(=O)NCCCOC	-	.	.	.
Cc1ccnc(NC(=O)c2cc([N+](=O)[O-])cc([N+](=O)[O-])c2)c1	-	-	-	-
O=C(NCc1ccc(Cl)s1)C1CCC(=O)N(CCc2ccccn2)C1 (stereo not drawn)	-	-	-	-
Cc1nn2c(=O)cc(COC(=O)c3ccccc3NC(=O)C(C)Oc3ccccc3)nc2s1 (stereo not drawn)	-	-	-	.
CCC(c1nnnn1Cc1cccs1)N1CCN(c2nc3ccccc3s2)CC1 (stereo not drawn)	?	-	16µM	?
O=C(c1cc2ccc3cccnc3c2[nH]1)N1CCN(c2ccc(Cl)cc2)CC1	-	-	-	.
Cc1oc(-c2ccccc2Cl)nc1CS(=O)CC(=O)N1CCN(c2cccc(C(F)(F)F)c2)CC1 (stereo not drawn)	25µM	-	?	.
NC(=S)NN=C(Cc1ccccc1)Cc1ccccc1	-	?	15.8µM	-
Cc1ccc(Cl)cc1-c1cc(C(=O)NCc2ccco2)[nH]n1	-	-	14µM	-
Cc1cc(F)ccc1NC(=O)c1c(C)oc2c1C1=NCCN1C=N2	-	-	-	.
COc1ccccc1C/C(N)=N/OC(=O)c1cccs1	-	-	?	-
CCOC(=O)C1=C(CS(=O)(=O)c2ccc(C)c(C)c2)NC(=O)NC1c1ccccc1OCC (stereo not drawn)	-	-	-	.
Cc1ccc(OCCSc2nc(N)cc(N)n2)cc1	-	-	-	-
CSc1nnc(NC(=O)c2nc(S(=O)(=O)Cc3ccccc3F)ncc2Cl)s1	-	-	-	-
CCOc1ccc2nc(N(Cc3cccnc3)C(=O)C3CCCCC3)sc2c1	-	-	?	.
CCc1nn2c(=O)cc(COC(=O)c3cccc(NC(=O)COc4ccccc4)c3)nc2s1	-	-	-	.
Nc1[nH]c(=O)nc2nnsc12	.	.	.	-
CC1Cc2cc(S(=O)(=O)NCCc3ccc(Cl)cc3)ccc2N1C(=O)C1CCC1 (stereo not drawn)	-	?	17.8µM	.
CC(=O)Nc1nc(COc2ccc3ccccc3c2)cs1	-	-	7.1µM	.
CCOc1ccccc1NC(=O)COC(=O)c1cn(CC)c2nc(C)ccc2c1=O	-	-	35.5µM	.
CC(C)(C)c1ccc(S(=O)(=O)NCc2ccc3c(c2)CCN3C(=O)c2ccccc2)cc1	-	-	-	.
COc1ccccc1CNC(=O)c1cc(-c2cc(F)ccc2OC(C)C)n[nH]1	-	-	25µM	-
COc1ccc2ccccc2c1C(=O)/C=C\c1ccoc1	-	-	11µM	?
Cc1noc(/C=C/N(C)C)c1S(=O)(=O)N1CCCC(C(=O)Nc2ccc3c(c2)OCO3)C1 (stereo not drawn)	5.6µM	-	-	-
CN1C[C@@H]2[C@@H]3C(=O)N(Cc4ccccc4)C(=O)[C@@H]3[C@](Cc3ccccc3)(C1=O)N2C(=O)c1ccc(F)cc1	-	-	-	-
SMILES	FUS yeast rescue	Abeta rescue	TDP43 rescue	aSyn rescue
COc1ccc(NC(=O)C2Cc3c(-c4cccc(C(C)=O)c4)ccnc3O2)cc1 (stereo not drawn)	-	-	22µM	-
c1ccc(-c2nnc3sc(-c4ccncc4)nn23)cc1	-	-	-	-
CCc1ccccc1S(=O)(=O)Cc1ccc(C(=O)NCCc2ccc(Cl)cc2)o1	?	-	35.5µM	.
CC(C(=O)N1CCc2ccccc21)N1CCN(S(=O)(=O)c2ccc3c(c2)OCCCO3)CC1 (stereo not drawn)	-	-	-	-[1.84 µM]
CCC(=O)N=c1ccn(C2=Nc3ccccc3NC2=C(C#N)C#N)cc1	-	-	-	-
O=C(NCc1cccc(Cl)c1)c1ccc2nc(N3CCOCC3)sc2c1	-	-	25µM	-
CCCCNC(=O)c1nc(C2CCN(S(=O)(=O)c3ccc(OC(F)(F)F)cc3)CC2)oc1-c1ccccc1	-	-	-	-
S=C(Nc1ccccc1)N1CCc2ccccc21	-	?	12.6µM	-
Cc1ccc(S(=O)(=O)N(C(=O)c2ccncc2)c2ccc(OC(=O)c3ccncc3)cc2)c(C)c1	.	-	7.1µM	?
Cc1ccc(-c2ccc(=O)n(CC(=O)Nc3cccc(C#N)c3)n2)cc1	-	-	-	.
Cc1ccc(S(=O)(=O)NCCc2csc(-c3ccc(Cl)cc3)n2)cc1	-	?	20µM	.
Clc1ccc(COn2c(-c3ccccc3)nc3ccccc32)cc1	-	-	18µM	-
N#C/C(=N\Nc1cccc(C(F)(F)F)c1)C(=O)c1ccsc1	-	-	10µM	-
O=C(Cc1ccc(Cl)cc1)NNC(=S)NC(=O)c1cccs1	-	?	28µM	-
Cc1ccc(O)c(-c2cc(C(F)(F)F)[nH]n2)c1	-	?	18µM	-
O=C(c1ccccc1)N1CCN=C1SCc1ccc([N+](=O)[O-])cc1	-	-	10µM	-
Cc1cccc(-n2ncc3c(NC(C)C)ncnc32)c1	-	-	11.2µM	-
O=S(=O)(Nc1ccc2c(c1)OCO2)c1cccc(Br)c1	.	-	12.6µM	-
Cn1cnc([N+](=O)[O-])c1S(=O)(=O)Oc1cccc2ccccc12	-	-	?	-
Cn1cnnc1SCC(=O)Nc1sc2c(c1C(N)=O)CCC2	7.1µM	-	-	-
Cc1oc(-c2ccc(Cl)cc2)nc1CS(=O)CC(=O)N1CCN(c2cccc(C(F)(F)F)c2)CC1 (stereo not drawn)	-	-	-	.
O=C(N/N=C/C(Cl)=C/c1ccccc1)c1ccccn1	-	-	10µM	-
Cc1nnc(SCc2ccc(C(=O)Nc3cc(Cl)ccc3C)cc2)s1	-	-	10µM	-
COC(=O)[C@@]12CCCN1[C@H](c1ccc(-c3ccc(OC)cc3)cc1)[C@@H]1C(=O)N(C)C(=O)[C@@H]12	?	-	22.4µM	-
O=C(NCCc1ccccc1F)c1ccc2c(c1)ncn2C1CCCCC1	-	.	.	.
SMILES	FUS yeast rescue	Abeta rescue	TDP43 rescue	aSyn rescue
Clc1ccc(CSc2nnc(-c3ccccn3)n2Cc2cccs2)cc1Cl	?	-	?	-
COc1ccc(Cl)cc1-c1cc(C(=O)NCc2ccco2)[nH]n1	-	-	?	-
CCCCNC(=O)c1onc(CSc2ccccn2)c1C(=O)NCCCC	-	-	14.1µM	-
CC(C)OC(=O)C(C(=O)C(F)(F)F)c1cc(NS(=O)(=O)c2ccc3ccccc3c2)c2ccccc2c1O (stereo not drawn)	10µM	-	-	-
Cc1ccccc1OCC(=O)Nc1ccccc1NC(=O)c1ccco1	-	-	-	-
O=C(COC(=O)C12CC3CC(CC(C3)C1)C2)Nc1ccc(OC(F)F)cc1	-	?	18µM	.
Oc1ccc(C23CC4CC(CC(C4)C2)C3)cc1O	-	?	6.31µM	2.82µM
CCN(C(=O)c1cnc(N2CCN(c3ncccn3)CC2)c2ccccc12)c1cccc(Cl)c1	-	-	?	-
CCNc1nc(NC(C)C)nc(SCCOc2ccc(C)cc2)n1	-	-	13µM	-
O=C(CSCc1ccccc1Cl)N1CCN(c2ccc(F)cc2)CC1	-	-	14µM	.
CNC(=S)N1CCC(Cc2ccccc2)CC1	-	?	-	-
COc1ccccc1CNc1nc2cc(-c3ccccc3C)sc2c(=O)n1C	-	-	20µM	?
O=C(Cn1cc2c(n1)CCCC2)Nc1cc(C(F)(F)F)ccc1Cl	-	-	-[9.22 µM]	.

Screening data (PubChem BioAssay)
